Data as given in PubChem BioAssay.
Several values for one entry are separate records, joined by “and”; a condition that tells them apart may be missing. Identical values can stand only once. Activity calls are given as the source filed them.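 Rule for the calls, unless noted: active = compounds whose cell count with miR-34 switched on is under 0.7 times the count with it off; inactive = the rest.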

Assays:
[1] = sensitizers of A549 cells to miR-34 induction, primary screen, imaging, A549 dox-inducible miR-34, nuclei and caspase counts (AID 1347080); conditions: A549 miR-34 inducible, Hoechst nuclei count, 48 h; note: test concentration not given here
[2] = survival rescue of mitochondrial mutant cells in low glucose, primary screen, MELAS cybrids, Rieske KO mouse fibroblasts, CellTiter-Glo (AID 1508586;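 active = mean z-score across replicates of 1.96 or higher in either the MELAS or the Rieske mutant cell line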;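 note: test concentration not given here; z relative to plate mean and SD of compound and empty wells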)
[3] = viability rescue of complex I mutant cybrids, primary screen, cell-based, galactose medium, ATP luminescence (AID 1645843;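 active = z-score of at least 1.8 in each of two replicates, scored against plate mean and spread of sample wells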;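 note: positive z means more ATP and so rescue of galactose-driven cybrid death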); conditions: complex I mutant cybrid cells, 72 h, stronger effect = higher value
[4] = stronger effect = lower value, cell number ratio, induced over uninduced
[5] = measured here: relative caspase fold change +Dox/-Dox
[6] = measured here: total cells with miR-34 induction, stronger effect = lower value
[7] = measured here: total cells without miR-34 induction
[8] = MELAS cybrid survival, CellTiter-Glo 48 h, stronger effect = higher value
[9] = Rieske KO mouse fibroblast survival, CellTiter-Glo 72 h

Row | Compound | fold change [1, 4] | fold change [1, 5] | cell count [1, 6] | cell count [1, 7] | z-score [2, 8] | z-score [2, 9] | z-score [3]
1 | CN1CC2c3ccccc3Oc3ccc(Cl)cc3C2C1 (centres undefined) | 0.788 (inactive) | 0.355 | 4990 | 6330 | 0.214 (inactive) | 0.0022 | -2.21 (inactive)
2 | Cc1nsc(NC(=O)N2CCCCC2c2nc(C(C)C)no2)n1 (centres undefined) | 0.906 (inactive) | 1.98 | 9100 | 10000 | -0.274 (inactive) | -0.381 | -0.525 (inactive)
3 | COc1ncccc1C(=O)N1CCOc2ccccc21 | 1 (inactive) | 1.28 | 8450 | 8420 | 0.0792 (inactive) | -0.0817 | -0.395 (inactive)
4 | CC(O)Cc1cn(C2CCN(c3ncnc4nc[nH]c34)CC2)nn1 (centres undefined) | 0.957 (inactive) | 0.915 | 8270 | 8650 | -0.102 (inactive) | -1.64 | -0.52 (inactive)
5 | Cn1nc(-c2cccnc2)c2[nH]c(-c3ccccc3OC(F)F)nc21 | 0.875 (inactive) | 0.925 | 6510 | 7440 | -1.45 (inactive) | 0.404 | 0.095 (inactive)
6 | COC(=O)CN1CCN(C(=O)Nc2n[nH]c(-c3ccco3)n2)CC1=O | 0.915 (inactive) | 1.4 | 9430 | 10300 | 0.382 (inactive) | 0.531 | 1.98 (inactive)
7 | Cc1ccc(NS(=O)(=O)c2ccccc2)c(C(=O)O)c1 | 0.888 (inactive) | 0.521 | 8960 | 10100 | 0.391 (inactive) | -0.208 | 0.425 (inactive)
8 | Cc1cc(-c2cccc(OC(C)C)c2)nc(N)n1 | 0.871 (inactive) | 1.62 | 7710 | 8860 | -1.21 (inactive) | 0.889 | -0.56 (inactive)
9 | COc1ccccc1-c1ccc(C(=O)O)o1 | 0.892 (inactive) | 0.465 | 8930 | 10000 | -1.1 (inactive) | 0.506 | 1.07 (inactive)
10 | CC(=O)NCCc1ccc(S(N)(=O)=O)cc1 | 0.918 (inactive) | 0.641 | 7840 | 8540 | 0.668 (inactive) | -0.256 | -0.065 (inactive)
11 | COc1ccc(-c2ncnc3sc(C)c(C)c23)c2cccnc12 | 0.949 (inactive) | 0.85 | 7370 | 7760 | 0.0989 (inactive) | -0.295 | -0.525 (inactive)
12 | Cc1cc(=O)oc2cc(OC3OC(CO)C(O)C(O)C3O)ccc12 (centres undefined) | 0.875 (inactive) | 0.68 | 8660 | 9900 | 0.734 (inactive) | -0.54 | 0.72 (inactive)
13 | Cc1csc2ncnc(-c3cccc4ncccc34)c12 | 0.896 (inactive) | 0.971 | 7440 | 8300 | 0.0854 (inactive) | -0.504 | -0.49 (inactive)
14 | Cc1cc2nc3[nH]c(=O)[nH]c(=O)c3nc2cc1C | 0.917 (inactive) | 0.188 | 7820 | 8530 | 1.63 (inactive) | 0.292 | 0.825 (inactive)
15 | CN1CCN(c2ncnc3sccc23)CC1=O | 0.928 (inactive) | 1.32 | 9620 | 10400 | -0.0885 (inactive) | -0.276 | -0.54 (inactive)
16 | CCn1ncc2[nH]c(-c3cnn(C)c3-c3ccccc3)nc21 | 0.88 (inactive) | 1.89 | 8480 | 9640 | -0.346 (inactive) | -0.221 | -0.49 (inactive)
17 | O=[N+]([O-])c1ccc2[nH]ncc2c1 | 0.885 (inactive) | 0.558 | 8690 | 9820 | 0.727 (inactive) | -0.415 | -0.195 (inactive)
18 | O=C(Cn1nc(Cc2ccccc2)c2ccccc2c1=O)NCCc1ccco1 | 0.937 (inactive) | 0.881 | 8560 | 9130 | 1.48 (inactive) | 0.664 | -0.33 (inactive)
19 | CN1CCN(Cc2cccc(Oc3ccccc3)c2)CC1CCO (centres undefined) | 0.916 (inactive) | 1.42 | 8810 | 9620 | -0.228 (inactive) | -0.0315 | -0.55 (inactive)
20 | O=C(O)CC(O)CC(O)C=Cc1c(C2CC2)nc2ccccc2c1-c1ccc(F)cc1 (centres undefined) | 0.905 (inactive) and 0.948 (inactive) | 0.849 and 0.847 | 771 and 1550 | 852 and 1630 | 1.33 (inactive) | -0.125 | -1.86 (inactive)
21 | O=C(Cn1nnc(-c2ccccc2)n1)Nc1ccnn1Cc1ccccc1 | 0.843 (inactive) | 1.22 | 7640 | 9060 | -0.218 (inactive) | -0.596 | 0.045 (inactive)
22 | O=C1CC(c2ccc(O)cc2)Oc2cc(O)ccc21 (centres undefined) | 0.9 (inactive) | 0.718 | 8540 | 9500 | 0.67 (inactive) | -0.313 | 0.305 (inactive)
23 | CC(C)SC1OC(CO)C(O)C(O)C1O (centres undefined) | 0.887 (inactive) | 0.478 | 8290 | 9350 | -0.322 (inactive) | -0.813 | 0.635 (inactive)
24 | CC(=O)Nc1nc2c(s1)C(=O)NCCC2 | 0.907 (inactive) | 0.479 | 8770 | 9670 | 0.0141 (inactive) | -0.403 | 0.685 (inactive)

Row | Compound | fold change [1, 4] | fold change [1, 5] | cell count [1, 6] | cell count [1, 7] | z-score [2, 8] | z-score [2, 9] | z-score [3]
25 | Nc1ccn(C2OC(CO)C(O)C2O)c(=O)n1 (centres undefined) | 1.14 (inactive) and 0.906 (inactive) | 0.982 and 0.86 | 2260 and 7940 | 1990 and 8760 | -0.137 (inactive) | -0.441 | -1.19 (inactive)
26 | O=c1cc(-c2ccncc2)nc(-c2cccc(CN3CCCC(CO)C3)c2)[nH]1 (centres undefined) | 0.934 (inactive) | 0.922 | 8470 | 9070 | -0.423 (inactive) | 0.0738 | 0.08 (inactive)
27 | COc1cc(OC)c(-c2nnc3ccccn23)cc1OC | 0.917 (inactive) | 1.49 | 9720 | 10600 | -0.104 (inactive) | 0.208 | -0.52 (inactive)
28 | Nc1ncccc1OCc1ccccc1 | 0.764 (inactive) | 0.403 | 7870 | 10300 | -0.968 (inactive) | -0.912 | -0.165 (inactive)
29 | O=c1c2nccnc2ncn1Cc1ccc2nsnc2c1 | 0.878 (inactive) | 1.36 | 8120 | 9250 | -0.0326 (inactive) | -0.667 | -0.53 (inactive)
30 | CCN(CC)C(=O)c1c(NC(=O)c2cccs2)sc2c1CCCC2 | 1.02 (inactive) | 0.802 | 1650 | 1620 | 0.194 (inactive) | 0.0357 | -0.49 (inactive)
31 | CCc1nc(NC(=O)N(C)Cc2cccc(-n3cccn3)c2)nn1C | 0.843 (inactive) | 1.39 | 7990 | 9480 | 0.262 (inactive) | -0.471 | -0.535 (inactive)
32 | Cc1cccc(-n2cnc3cc(N)ccc32)c1 | 0.889 (inactive) | 1.07 | 8160 | 9170 | 1.59 (inactive) | 0.221 | 0.94 (inactive)
33 | CSCCC(NC(C)=O)C(=O)O (centres undefined) | 0.861 (inactive) | 0.784 | 8190 | 9520 | 0.71 (inactive) | -0.087 | 0.53 (inactive)
34 | NC(N)=NC(N)=Nc1cc(C(F)(F)F)ccc1Cl | 0.901 (inactive) | 0.694 | 7310 | 8110 | 0.898 (inactive) | -0.189 | -1.95 (inactive)
35 | Nc1ncc(Cc2ccccc2)s1 | 0.906 (inactive) | 0.514 | 8010 | 8850 | -0.355 (inactive) | -0.511 | -0.26 (inactive)
36 | CC(C)(O)c1ccccc1CCC(SCC1(CC(=O)O)CC1)c1cccc(C=Cc2ccc3ccc(Cl)cc3n2)c1 (centres undefined) | 0.925 (inactive) and 0.834 (inactive) | 1.67 and 2.27 | 8950 and 7950 | 9680 and 9540 | -0.195 (inactive) | -0.136 | 0.25 (inactive)
37 | C[C@H](NC(=O)c1cnc(-c2ccccc2)[nH]1)c1ccccc1 | 0.876 (inactive) | 2.24 | 7380 | 8420 | 0.341 (inactive) | -0.103 | -0.6 (inactive)
38 | CCOc1ccc(C=C2NCCc3cc(OCC)c(OCC)cc32)cc1OCC | 0.846 (inactive) | 0.801 | 4950 | 5850 | -1.41 (inactive) | -0.0245 | -2.65 (inactive)
39 | O=C(Nc1cccc(-c2nn[nH]n2)c1)c1cccc(F)c1 | 0.949 (inactive) | 0.795 | 8970 | 9450 | 1.21 (inactive) | -0.523 | 0.385 (inactive)
40 | Nc1nc(Nc2cccc(Cl)c2)sc1C(=O)c1ccc(F)cc1 | 0.868 (inactive) | 0.635 | 7020 | 8090 | 1.64 (inactive) | 0.109 | -2.28 (inactive)
41 | CC1(C)OC2CO[C@@]3(COS(N)(=O)=O)OC(C)(C)OC3C2O1 (some centres undefined) | 0.947 (inactive) and 0.976 (inactive) | 1.9 and 0.922 | 9570 and 9420 | 10100 and 9650 | 1.94 (inactive) | -0.659 | 1.01 (inactive)
42 | Cc1nc2ccc(CN(C)c3ccc(C(=O)NC(CCC(=O)O)C(=O)O)s3)cc2c(=O)[nH]1 (centres undefined) | 1.21 (inactive) and 1.1 (inactive) | 1.12 and 0.742 | 1780 and 1710 | 1470 and 1560 | -0.603 (inactive) | -0.121 | -1.03 (inactive)
43 | COc1ccccc1C(=O)N1CCC(n2cc(-c3ccccn3)nn2)CC1 | 0.917 (inactive) | 1.29 | 8760 | 9560 | 0.129 (inactive) | -0.319 | -0.23 (inactive)
44 | Cc1nn(C)c(C)c1-c1ccnc(NCCOCCO)n1 | 0.905 (inactive) | 1.28 | 8320 | 9200 | 0.0151 (inactive) | -0.129 | -0.555 (inactive)
45 | NS(=O)(=O)c1ccc(F)cc1 | 0.896 (inactive) | 0.251 | 9050 | 10100 | 0.294 (inactive) | -0.158 | 0.18 (inactive)
46 | COCCn1cncc1CNc1nccc(-c2c(C)nn(C)c2C)n1 | 0.881 (inactive) | 0.975 | 8090 | 9180 | -0.172 (inactive) | -0.0475 | -0.325 (inactive)
47 | CCCn1ncc(-c2ccnc(NCc3cc(CC)no3)n2)c1C | 0.843 (inactive) | 1.57 | 6710 | 7960 | -0.178 (inactive) | -0.0436 | -0.59 (inactive)
